Luc counter – blocks Kinase-Glo luciferase, a counter-screen artifact. Q27757. Kinase-Glo luciferase, ATP luminescence, 8 min. Potency, µM (highest dose often 38.3 µM), inactives show at the highest dose activity change, negative = inhibition, actives largely listed as inhibitors. hit rate 0.28% among 200,000. AID 1379; active = well fitted inhibition curve with a large enough effect; inconclusive = small, poorly fitted or top-dose-only effect; note: potency is the fitted concentration of half-maximal effect; nearly all actives have a fitted effect of over 60% in size
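Light output from Kinase-Glo luciferase with luciferin and 10 uM ATP in 50 mM imidazole pH 7.2, KCl, MgCl2, Tween 20, BSA; compound pin-delivered, 8-min ambient incubation, then luminescence read.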
PNC inhibitor – inhibitors of perinucleolar compartment assembly; PC3M PTB-GFP, PNC prevalence imaging, 16 h; hits give low values; activity change (PNC), negative = inhibition, % at 10 µM; hit rate 3.1% among 140,000;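 active = readout at or below -70, meaning at least 70% loss of cells showing the perinucleolar compartment, a nuclear body marking cancer cells; inconclusive = readout between -30 and a set limit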;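 note: plate controls were DMSO wells for no effect and camptothecin positive control wells for full effect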
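PC3M cells stably expressing PTB-GFP, 750–1000 cells/well, treated 16 h at 37 °C with compound (23 nl of library stock), in duplicate. After paraformaldehyde fixation and Hoechst stain, imaged at 20x; PNC prevalence scored by image analysis.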
Lamin A splicing – changes lamin A minigene splicing in HeLa cells | HeLa LMNA splicing GFP/RFP minigene ratio, 48 h | hit rate 0.01% among 200,000 | Potency, µM (series often up to 46.1 µM), inactives show at the highest dose ratio change, negative = inhibition, hits mostly inhibitors | AID 1487; active = well fitted inhibition curve with a large enough effect in the signal ratio, with a control signal flat, not every such curve was filed as active; inconclusive = small, poorly fitted or top-dose-only effect, or effect the other way, or a change in a side signal; the % refers to the signal ratio; note: potency is the fitted concentration of half-maximal effect
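Read-out is the ratio of GFP to DsRed2 object intensity, acquired by 488 nm laser-scanning cytometry on HeLa lamin A-EGFP minigene reporter cells. Compound incubation 48 hrs at 37 °C in Opti-MEM with 2% FBS; DMSO 0.5% final.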
HPGD block – HPGD (human) dehydrogenase inhibition; P15428; purified HPGD, NADH fluorescence kinetic, PGE2 substrate; Potency, µM, for the others: at the top dose activity change, negative = inhibition, actives largely listed as inhibitors; hit rate 4.3% among 150,000; AID 894; note: potency is the fitted concentration of half-maximal effect
Target sequence (P15428 whole entry, looked up): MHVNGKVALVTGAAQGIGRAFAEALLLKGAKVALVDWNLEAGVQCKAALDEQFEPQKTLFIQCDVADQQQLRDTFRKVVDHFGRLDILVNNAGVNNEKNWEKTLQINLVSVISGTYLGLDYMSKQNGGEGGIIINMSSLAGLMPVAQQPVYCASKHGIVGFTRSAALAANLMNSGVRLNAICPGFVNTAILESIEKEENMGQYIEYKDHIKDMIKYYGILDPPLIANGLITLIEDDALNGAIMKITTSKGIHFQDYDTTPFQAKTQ
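20 nM HPGD preincubated 15 min at room temperature with compound in 50 mM Tris-HCl pH 8, 0.01% Tween 20. Started with 1 mM NAD+ and 30 uM prostaglandin E2; NADH fluorescence (360/450 nm) read 5 times over 30-s intervals, last minus first.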
ALDH1A1 inh – ALDH1A1 (human) enzyme inhibition; hit rate 7.3% among 220,000; Purified ALDH1A1, NADH fluorescence, propionaldehyde substrate; P00352; AID 1030; Potency, µM (highest dose often 75.3 µM), for inactives: at the top dose activity, negative = inhibition, hits mostly inhibitors;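 note: potency is the fitted concentration of half-maximal effect; plate controls were no enzyme wells and a reference inhibitor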
Target sequence (P00352 whole entry, looked up): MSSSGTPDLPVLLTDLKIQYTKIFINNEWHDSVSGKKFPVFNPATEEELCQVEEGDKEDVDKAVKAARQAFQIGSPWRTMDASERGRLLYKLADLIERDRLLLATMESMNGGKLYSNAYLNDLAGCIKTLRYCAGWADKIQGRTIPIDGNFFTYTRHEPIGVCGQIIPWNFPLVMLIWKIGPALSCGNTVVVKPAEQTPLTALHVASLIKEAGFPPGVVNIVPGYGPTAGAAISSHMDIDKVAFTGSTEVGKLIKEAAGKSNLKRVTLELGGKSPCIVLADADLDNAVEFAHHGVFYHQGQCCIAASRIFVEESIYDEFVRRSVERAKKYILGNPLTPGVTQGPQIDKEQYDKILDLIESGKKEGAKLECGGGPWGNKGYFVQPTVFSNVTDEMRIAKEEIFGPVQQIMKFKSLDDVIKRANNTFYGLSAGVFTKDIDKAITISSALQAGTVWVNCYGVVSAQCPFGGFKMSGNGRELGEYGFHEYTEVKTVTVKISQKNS
IMPase cell inh – IMPase inhibition in cells; inhibition (IP1 accumulation), % at 46.1 µM; P97697; CHO-M1 cells, IP1 accumulation, HTRF TR-FRET ratio; 120,000 tested, under 10 active; active = well fitted curve in the direction sought with a large enough effect in the signal ratio, not every such curve was filed as active; inconclusive = small, poorly fitted or top-dose-only effect, or a change in a side signal; inactive = no such curve, though single readings can be large or run the other way; the % refers to the signal ratio;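 note: cells stimulated with carbachol in lithium chloride buffer; plate controls were DMSO basal wells for no effect and reference inhibitor wells for full effect; higher means more IMPase inhibition seen as more IP1 and lower FRET ratio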
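Seeded CHO-M1 cells were dosed with compound at up to 46 uM, stimulated with carbachol for 30 min, then lysed in IP-One detection reagents. Higher IP1 lowers the TR-FRET signal.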
* = called active by the depositor; ? = inconclusive; . = not tested or not shown; [ ] = remark or other dose. An excerpt weighted towards active compounds, which were near 10% of everything screened. Unless noted, calls come from the whole dose curve; as a rule, active = well fitted inhibition curve with a large enough effect (not every such curve was filed as active); inconclusive = small, poorly fitted or top-dose-only effect, or another doubt; inactive = no such curve, though single readings can be large or run the other way. Unless noted, % is set by controls: 0 for no effect and ±100 for the full control effect.

SMILES	Luc counter	PNC inhibitor	Lamin A splicing	HPGD block	ALDH1A1 inh	IMPase cell inh
CCN(CC)CCNC(=O)CSc1c2c(nc3cc(Cl)ccc13)CCCC2	9%	.	.	.	4%	.
CSc1nncc(/C(C)=N\Nc2cccc(C)c2)n1	-7%	30	9%	-13%	8.9µM*	7
CC(=O)Nc1ccc(OC(=O)c2ccc(Cl)cc2)cc1	-4%	-80*	-1%	-15%	-4%	.
O=C(O)COc1ccccc1C1Nc2ccccc2-c2nnc(SCc3ccc(Cl)cc3)nc2O1 (stereo not given)	.	.	.	.	.	1
CC(C)n1c(N2CCN(CC(=O)NCc3cccs3)CC2)nc2ccccc21	-2%	15	-19%	-11%	10µM*	-3
COc1ccc(-c2cc(=O)oc3cc(OCC(=O)c4cccc([N+](=O)[O-])c4)ccc23)cc1	-1%	?	?	2.8µM*	-1%	.
CC(=O)C1=C(O)C(=O)N(CCCn2ccnc2)C1c1ccc(C)cc1 (stereo not given)	1%	7	-10%	-22%	-10%	-3
Cc1ccc(CNC(=O)CSc2c3c(nc4ccc(Cl)cc24)CCCC3)o1	1%	92	?	-28%	8.9µM*	-13
Oc1c(C(c2ccc(Cl)cc2)N2CCCC2)cc(Cl)c2cccnc12 (stereo not given)	1%	.	?	.	14µM*	.
CCOCC(=O)Nc1nc2ccc(C)cc2s1	-8%	-100*	-12%	-9%	13µM*	-4
C#CCn1c(S(=O)(=O)Cc2ccc(F)cc2)nc(-c2ccccc2)c1-c1ccccc1	2%	-106*	?	-11%	5%	9
COc1ccc(NS(=O)(=O)c2ccc(OCC(=O)N3CCOCC3)cc2)cc1	1%	?	?	2%	-4%	0
CCN1C(=O)[C@H]2[C@H]3[C@H](O)[C@H](O)C/C(=N/O[C@@H]4O[C@H](COC(C)=O)[C@@H](OC(C)=O)[C@H](OC(C)=O)[C@H]4OC(C)=O)[C@@H]3CC[C@@H]2C1=O	.	.	.	.	-2%[13.5 µM]	.
CC(O)COC(C)(C)C (stereo not given)	.	.	.	-8%	-14%	.
O=C(COc1ccc(Br)cc1)N1CCN(c2ccc([N+](=O)[O-])c(N3CCCCC3)c2)CC1	.	-8	?	.	4µM*	2
COc1cccc(NC(=O)C2CCC(CNS(=O)(=O)c3cccs3)CC2)c1 (stereo not given)	1%	.	?	.	13µM*	.
COc1cccc(Nc2n[nH]c(=S)s2)c1	-4%	?	-15%	10µM*	3.5µM*	11
CC(=O)NS(=O)(=O)c1cccnc1Nc1cccc(Cl)c1	-1%	14	7%	-8%	?	-8
CCc1cccc(C)c1NC(=O)CSc1nnc(CCCOc2ccc(Cl)cc2Cl)n1C	0%	-113*	?	-6%	11%	.
O=C(CSc1nccn1C1CCCC1)Nc1cccc(F)c1	.	.	13%[46 µM]	.	.	.
COc1ccc(C2NC(=O)NC(C)=C2C(=O)Nc2cccc(C)c2C)cc1 (stereo not given)	4%	-17	-5%	4%	2.8µM*	-7
COc1ccc(C)cc1-n1nnnc1SCC(=O)c1ccc2c(c1)OCCO2	-3%	22	?	-13%	11µM*	4
CC(OC(=O)c1ccco1)C(=O)NC1CCCCC1 (stereo not given)	-1%	-18	-5%	14µM*	3%	5
COc1cc(OC)cc(C(=O)NNC(=S)Nc2ccccc2OC)c1	13%	48	9%	-10%	22µM*	.
CCOC(=O)N1CCN(C(=O)c2ccccc2-c2ccccc2)CC1	2%	11	?	1%	-16%	-2
SMILES	Luc counter	PNC inhibitor	Lamin A splicing	HPGD block	ALDH1A1 inh	IMPase cell inh
COC(=O)C1(C(=O)OC)CC2=CC(CC2=O)Cc2ccccc2[C@@H]1C[N+](=O)[O-] (stereo not given in full)	2%	.	.	-4%	9%	.
COc1ccc(N(Cc2cccs2)C(=O)COc2ccc(C(C)C)cc2)cc1	.	.	-18%[46 µM]	.	.	.
O=C(O)C[C@@H]1CCCc2ccccc2[C@H]1O	.	.	.	.	.	-2
COc1ccccc1CNC(=O)CCn1c(=O)[nH]c2ccsc2c1=O	2%	-100*	-2%	-6%	9%	11
COc1ccc(CCCc2nnc(SCC(=O)Nc3ccc(C)cc3)o2)cc1C	.	.	1%[46 µM]	.	.	.
N#CCCn1c(=O)c(-c2ccccc2)nc2cnc(Oc3ccccc3)nc21	1%	.	.	?	?	.
Cc1cccc(C)c1NC(=O)CSc1ncnc2nc[nH]c12	0%	?	-8%	-11%	6%	1
COc1ccc(N2CCC(CNC(=O)Nc3ccc(Cl)cc3)C2)cc1 (stereo not given)	5%	.	?	.	5.6µM*	.
Nc1cccc(S(=O)(=O)O)c1	.	.	.	-11%	?	.
COCCSc1ccccc1C(=O)NCc1ccco1	2%	30	-1%	8.9µM*	14µM*	10
COCC(=O)O	.	.	.	-2%	-10%	.
CSc1ccc(Cl)c(C(=O)NC2CCCC2)c1	-6%	20	12%	16µM*	9%	3
COC(=O)c1cc(N2C(=O)C3C(C2=O)C2(C)C=CC3(C)O2)ccc1Cl (stereo not given)	8%	55	?	2.8µM*	0.11µM*	10
CC(C)(C)n1nnnc1C(c1ccc(F)cc1)N(Cc1ccc(F)cc1)Cc1ccco1 (stereo not given)	2%	31	?	-20%	8%	19
CSc1nc2ccccc2s1	1%	-27	7%	-9%	1%	.
CC1(O)C(=O)C=C2C=C(CCCCOCc3ccccc3)OC=C2C1=O (stereo not given)	.	.	.	.	-4%[13.5 µM]	.
CC(C)Cn1c(N)c(C(=O)COC(=O)c2ccccc2F)c(=O)n(C)c1=O	4%	.	?	.	-15%	.
O=C(/C=C/c1cccc([N+](=O)[O-])c1)NCCSCc1ccccc1Cl	0%	?	?	-22%	13µM*	.
COc1ccc(S(=O)(=O)N2CCCCCC2)cc1	18%	60	-9%	-9%	8%	4
COc1ccc(C2=NN3C(=O)c4c(ccc(OC)c4OC)C3C2)cc1 (stereo not given)	1%	13	-5%	-20%	?	-4[1.84 µM]
Cc1ccc(NC(=S)NNC(=O)c2ccc(N3CCOCC3)c([N+](=O)[O-])c2)cc1C	1%	-9	4%	-13%	4µM*	.
Cc1ccc(-c2c[n+](CC(=O)N3c4ccccc4Sc4ccccc43)c3n2CCC3)cc1	5%	?	?	3%	?	13
COc1ccccc1C(C)NCC(=O)Nc1ccccc1C(F)(F)F (stereo not given)	-3%	-116*	-2%	?	-5%	.
Cc1ccc(C(=O)NNC(=O)c2cc(OCC(F)(F)F)ccc2OCC(F)(F)F)cc1	1%	-22	6%	-10%	14%	3
CCCC(=O)Nc1cc(C(F)(F)F)ccc1N1CCOCC1	5%	.	12%[46 µM]	.	3.2µM*	.

Source: PubChem BioAssay (National Center for Advancing Translational Sciences (NCATS))
